Assay results as given in ChEMBL document CHEMBL4513141, “CO-ADD screening of NIH (USA) - Clinical Collection” (2021).
Entries with a potency or affinity are not part of this list.

The compounds below were run on Staphylococcus aureus. Details: Concentration 20 uM; ASSAY_TEST Inhibition of Bacterial Growth; detection method Absorption (OD600); MEDIA CAMHB; plate type 384well; NBS; CORNING #3640; time 18 hr.

Row | Compound | Inhibition [%]
1 | CNC(=C[N+](=O)[O-])NCCSCc1csc(CN(C)C)n1 [NIZATIDINE] | 11.02
2 | CC(=O)NS(=O)(=O)c1ccc(N)cc1 [SULFACETAMIDE] | 13.64
3 | CCOC(=O)[C@H](CCc1ccccc1)N[C@@H](C)C(=O)N1Cc2ccccc2C[C@H]1C(=O)O.Cl [QUINAPRIL HYDROCHLORIDE] | 16.74
4 | O=S(=O)([O-])CCS.[Na+] [MESNA] | 2.58
5 | CCC[C@@H]1C[C@@H](C(=O)N[C@@H]([C@H]2O[C@H](SC)[C@H](O)[C@@H](O)[C@H]2O)[C@@H](C)O)N(C)C1.Cl.O [LINCOMYCIN HYDROCHLORIDE] | 20.41
6 | COC(=O)[C@H](c1ccccc1Cl)N1CCc2sccc2C1 [CLOPIDOGREL] | 12.7
7 | Cl.Nc1c2c(nc3ccccc13)CCCC2 [TACRINE HYDROCHLORIDE] | 10.46
8 | Cc1cccc(C)c1NC(=O)C(C)N (stereo not drawn) [TOCAINIDE] | 2.4
9 | CC(C)(C)NC(=O)[C@@H]1CN(Cc2cccnc2)CCN1C[C@@H](O)C[C@@H](Cc1ccccc1)C(=O)N[C@H]1c2ccccc2C[C@H]1O.O=S(=O)(O)O [INDINAVIR SULFATE] | 6.61
10 | C#C[C@]1(O)CC[C@H]2[C@@H]3CCc4cc(O)ccc4[C@H]3CC[C@@]21C [ETHINYL ESTRADIOL] | 1.21
11 | CC1(C)C[C@@H]1C(=O)N/C(=C\CCCCSC[C@H](N)C(=O)O)C(=O)[O-].[Na+] [CILASTATIN SODIUM] | -4.51
12 | Cc1cn([C@H]2C=C[C@@H](CO)O2)c(=O)[nH]c1=O [STAVUDINE] | 17.22
13 | Cc1cnc(NC(=O)C2=C(O)c3ccccc3S(=O)(=O)N2C)s1 [MELOXICAM] | -0.24
14 | CC12CC3CC(C)(C1)CC(N)(C3)C2.Cl [MEMANTINE HYDROCHLORIDE] | 17.71
15 | CC=CC(=O)N(CC)c1ccccc1C | 8.78
16 | COc1ccccc1OCCNCC(O)COc1cccc2[nH]c3ccccc3c12 (stereo not drawn) [CARVEDILOL] | 10.39
17 | CC(CN1c2ccccc2Sc2ccccc21)N(C)C.Cl (stereo not drawn) [PROMETHAZINE HYDROCHLORIDE] | 15.79

Row | Compound | Inhibition [%]
18 | Nc1ccc(O)c(C(=O)O)c1 [MESALAMINE] | -19.58
19 | Oc1ccc(/C=C/c2cc(O)cc(O)c2)cc1 [RESVERATROL] | 19.49
20 | C[C@]12C=CC(=O)C=C1CC[C@@H]1[C@@H]2[C@@H](O)C[C@@]2(C)[C@H]1CC[C@]2(O)C(=O)CO [PREDNISOLONE] | 7.56
21 | CNNCc1ccc(C(=O)NC(C)C)cc1.Cl [PROCARBAZINE HYDROCHLORIDE] | 12.92
22 | CCc1ccc(CCOc2ccc(CC3SC(=O)NC3=O)cc2)nc1.Cl (stereo not drawn) [PIOGLITAZONE HYDROCHLORIDE] | 3.82
23 | Cc1nc2n(c(=O)c1CCN1CCC(c3noc4cc(F)ccc34)CC1)CCCC2 [RISPERIDONE] | 4.53
24 | Cc1ccc(N(CC2=NCCN2)c2cccc(O)c2)cc1 [PHENTOLAMINE] | 2.09
25 | CC1CC2C3CCC4=CC(=O)C=CC4(C)[C@@]3(Cl)C(O)CC2(C)C1(O)C(=O)CO (stereo partly drawn) | 12.42
26 | CCN(CC)CCNC(=O)c1ccc(N)cc1.Cl [PROCAINAMIDE HYDROCHLORIDE] | -10.39
27 | CSc1nc2cc(Cl)c(Oc3cccc(Cl)c3Cl)cc2[nH]1 [TRICLABENDAZOLE] | 7.06
28 | CN(C)CCCN1c2ccccc2Sc2ccc(Cl)cc21.Cl [CHLORPROMAZINE HYDROCHLORIDE] | 10.22
29 | CCc1cccc2c3c([nH]c12)C(CC)(CC(=O)O)OCC3 (stereo not drawn) [ETODOLAC] | 5.09
30 | C[C@@H](O)[C@H]1C(=O)N2C(C(=O)O)=C(S[C@@H]3CN[C@H](C(=O)N(C)C)C3)[C@H](C)[C@H]12 [MEROPENEM] | -14.17
31 | Cc1cccc(C)c1OCC(C)N.Cl (stereo not drawn) [MEXILETINE HYDROCHLORIDE] | 13.57
32 | CC(CCc1ccccc1)NCC(O)c1ccc(O)c(C(N)=O)c1.Cl (stereo not drawn) [LABETALOL HYDROCHLORIDE] | 13.4
33 | Cc1ccsc1C(=CCCN1CCC[C@@H](C(=O)O)C1)c1sccc1C.Cl [TIAGABINE HYDROCHLORIDE] | 12.29
